The results in this text go back to PubChem BioAssay (NCI).

“And” between values parts separate entries of the source, which are not always exact repeats. Equal entries are not always repeated. The panel holds about 83,000 compounds, 20% with a hit somewhere; the sample as a whole holds those more often.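 Note: values are percent growth. 100 is the growth of untreated cells, values between 100 and 0 indicate rising inhibition; between -100 and 0 indicates cell death.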 Unmarked numbers belong to inactive results. The source made the active and inactive calls. Rule for the calls: active = growth percent below 10; inactive = the rest.

This assay has as its system MDA-MB-468 breast. As to the kind of experiment: NCI-60 one-dose screen, 48 h (100 = growth as untreated, 0 = no growth, -100 = all killed). The following applies: 10 µM unless noted.
Turning to `O=C1CSC(c2ccc(O)cc2)N1c1nnc(Cn2cnnc2)o1` (stereo not given), the growth is 48%.

For the molecule `CCN(CC)Cc1cccc(C(=O)OC)c1`, the growth is 97.2%.

In the case of `Cc1ccc(C(=O)CSc2nc(-c3ccc(Br)cc3)c(C#N)c(=O)[nH]2)cc1`, the growth was 92.2%.

In the case of `O=C(c1ccccc1)c1c(/C=C/c2ccccc2)c2ccccc2[nH]c1=O`, the growth is 94.5%.

`O=S(=O)(Nc1ccc(NS(=O)(=O)c2ccccc2)c(Cl)c1)c1ccccc1`: the growth was 116%.

On to `O=C(N/N=C/c1cccnc1)c1ccccc1Nc1cccc(C(F)(F)F)c1`, for which the growth was 74.5%.

As to `OCCNc1nc(NCCO)nc(Nc2ccc(C3=NN(c4cc(Cl)cc(Cl)c4)C(c4ccc(C(F)(F)F)cc4)C3)cc2)n1` (stereo not given), the growth is 39.7%.

On to `O=C1c2ccccc2C(=O)c2c1oc1c2c(=O)[nH]c2ccccc21`, for which the growth was -8.43% (active).

Regarding `COC(=O)c1ccc(NC(=O)CCl)cc1`, the growth is 83.2%.

With `O=[N+]([O-])c1ccc(Oc2ccc(-c3ccccc3)cc2)cc1`, the growth is 71.4%.

With `CN1C(=O)N(C)C2C1NN=c1s/c(=C\c3cccnc3)c(=O)n12` (stereo not given), the growth was 58.1%.

Turning to `O=C(NCc1cccnc1)c1ccc([N+](=O)[O-])o1`, the growth was 69.5%.

As to `CO[C@H]1CC(O[C@@H]2/C(C)=C/C[C@@H]3C[C@@H](C[C@]4(C=C[C@H](C)[C@@H](C5CCCCC5)O4)O3)OC(=O)[C@@H]3C=C(C)[C@@H](O)[C@H]4OC/C(=C\C=C\[C@@H]2C)[C@]43O)O[C@@H](C)C1O[C@H]1C[C@H](OC)[C@@H](O)[C@H](C)O1` (stereo not given in full), the growth was -72.5% (active).

Consider `COc1cccc(C2C3=C(COC3=O)N(CCO)c3cc4c(cc32)OCCO4)c1` (stereo not given), for which the growth is -52.9% (active).

With `NC(=O)c1cc2c3ccccc3ccn2c1-c1ccccc1`, the growth is 17.5%.

In the case of `COc1ccc(/C(C)=N/NC(=O)CSc2nc3ccccc3c(=O)n2Cc2ccc(S(N)(=O)=O)cc2)c(OC)c1`, the growth was 93.9%.

Regarding `CC(=O)c1ccc2oc(=O)n(Cc3ccc(C#N)cc3)c(=O)c2c1`, the growth is 108%.

Turning to `COc1cc(OC)cc(-c2ccc(-c3ccc(C(=N)N)o3)o2)c1`, the growth is 10.5%.

On to `COc1ccc([C@@H]2c3[nH]c4ccccc4c3CC3C(=O)N(C4CCN(Cc5c(F)cccc5F)CC4)CC(=O)N32)c(OC)c1` (stereo not given in full), for which the growth was 40.6% [5.26 µM].

As for `COc1ccccc1C1OC2=Nc3cc(C)c(C)cc3NC2C1=O` (stereo not given), the growth was 66.2%.

On to `CN(C)CCCOc1c2ccccc2nc2c1oc1ccc(Cl)cc12`, for which the growth is -3.66% (active).

As for `NC(=NCCCOc1ccc(Cl)cc1)Nc1ccc(Cl)cc1`, the growth was -14.9% (active).

As to `OCc1cccc(F)c1`, the growth is 68.9%.

Turning to `CCC(C)Nc1ccc(NC(C)CC)cc1` (stereo not given), the growth is 8.07% (active).

For `O=C(Nc1ccncc1)C(=O)c1cn(S(=O)(=O)c2ccc(F)cc2)c2ccccc12`, the growth is 14.9%.

As for `O=C(CCCCCCNC(=O)C(O)(O)C(F)(F)F)Nc1nc2ccccc2s1`, the growth was -12.8% (active).

In the case of `Nc1c(C(=O)Nc2ccccc2F)sc2nc3c(cc12)C(=O)CCC3`, the growth was -15.2% (active).

Consider `Cc1[nH]c(/C=C/C(=O)c2ccc(C(F)(F)F)c(F)c2)c(C)c1C(=O)NCC(C)C`, for which the growth is 93.6%.

For the molecule `CCN(CC)CCCC(C)Nc1cnc(C(=O)Nc2cccc3ccc(OC)nc23)cn1` (stereo not given), the growth is 79.1%.

Turning to `CN1C(=O)N(C)[C@H]2NC(NN)=N[C@H]21`, the growth is 101%.

On to `CN1C(=O)NC(c2ccc(Cl)cc2)(c2ccc(Cl)cc2)C1=O`, for which the growth was 104%.

Turning to `CC(C)N1CCN(c2ccncc2S(=O)(=O)N2CCN(C)CC2)CC1`, the growth is 94.3%.

Consider `c1cn2cc(-c3ccc4ncn(C5CCCCC5)c4c3)nc(-c3ccc4c(c3)ncn4C3CCCCC3)c2n1`, for which the growth was -20.2% (active).

As for `COC(=O)/C=C1\SC(=Nc2ccc(C(F)(F)F)cc2)N(CCc2c[nH]c3ccccc23)C1=O`, the growth was -66.3% (active).

Turning to `Cc1cc(C2=NNC(=O)Cc3cc4c(cc32)OCCO4)cc(C)c1N`, the growth was 9.52% (active).

With `O=C(c1c[nH]c(=O)c(-c2ccccc2)c1)c1ccccc1O`, the growth was 80.8%.

Turning to `C[C@@H]1CN(c2cnc(C(=O)Nc3cc(F)cc4cccnc34)cn2)C[C@H](C)N1`, the growth was 3.8% (active).

On to `COc1cc(C2C=C(C)N=C3SC=NN32)cc(OC)c1OC` (stereo not given), for which the growth is 102%.

For the molecule `O=C(O)CCCCc1ccc([N+](=O)[O-])cc1`, the growth was 107% and 115%.

For `Cc1c(N2CCCCC2)[nH]c2ccccc12`, the growth is 121%.
